The source of these data is PubChem BioAssay AID485297 (National Center for Advancing Translational Sciences (NCATS), 2010).

In all, about 320,000 compounds went through this assay and about 9,100 (2.8%) were called active. A call without a number means that no potency is given here. About 3% were inconclusive and are not listed. Many of the other results were omitted from the sample, so actives are more common in it than they were. A number with no mark means an inactive call. Calls follow the shape of the dose curve; as a rule, active = well fitted activation curve with a large enough effect; inconclusive = small, poorly fitted or top-dose-only effect; inactive = no such curve, though single readings can be large or run the other way.
Potency is read from the fitted curve at half-maximal effect.

The assay can be described thus: qHTS Assay for Rab9 Promoter Activators. Also: nearly all actives have a fitted effect of over 60% in size. Conditions: Huh7 Rab9 promoter-luciferase reporter, luminescence, 24 h; series mostly up to 9.22 µM. An excerpt:
NIH Chemical Genomics Center [NCGC] NIH Molecular Libraries Probe Production centers Network [MLPCN] MLPCN Grant: MH089537-01 Assay Submitter (PI): Yiannis A. Ioannou NCGC Assay Overview: Niemann Pick Type C (NPC) is a rare neurodegenerative lipidosis that is characterized by lipid storage in the endosomal/lysosomal system. Treatment modalities for this devastating disease are currently non-existent due to the severe obstacles associated with accessing the central nervous system with proteins or genes (Ioannou, 2000). We have developed a new paradigm, termed "Orphan Receptor Bypass Therapy" (ORByT), to address these disorders. This paradigm posits the existence of endogenous "suppressor" proteins whose expression can dramatically improve LSD pathogenesis. The goal is the identification/discovery of small chemical compounds that can modulate the expression of these proteins and provide a new treatment modality for these devastating disorders. One such protein whose overexpression reverses aspects of the NPC phenotype is Rab9. We have developed and optimized a cell based luciferase reporter assay in 1536 well format for the identification of up-regulators of the Rab9 promoter.
The Rab9 promoter is cloned in front of the luciferase reporter gene, therefore […] promoter activation results in luciferase expression. Frozen stock of the Rab9 promoter transfected Huh7 cells were obtained from the laboratory of Dr. Yiannis Ioannou (The Mount Sinai School of Medicine, New York, NY). Cells were propagated and maintained at NCGC in medium containing RPMI-1640 supplemented with 10% FBS, 2mM L-glutamine, and 50ug/ml penicillin/streptomycin. Cells were harvested in and plated for assays in OP-MEM I reduced-serum medium supplemented with 10% FBS. The Amplite luciferase reporter gene assay kit was purchased from ABD Bioquest and prepared/stored according to manufacturers recommendations. qHTS Assay Setup: 1.Dispensed 5ul of Huh7 cells stably expressing Rab9-luciferase at a density of 1500 cells per well 1536-well plates. 2.Incubate cells at 37C, 5% CO2, and 95% humidity for 2 hours. 3.Transferred 23nl per well of compound in DMSO solution. 4.Incubated at 37C, 5% CO2, and 95% humidity for 24 hours. 5.Dispensed 3ul per well of Amplite reagent(ABD Bioquest) per well. 6.Incubate at ambient for 10 minutes. 7.Read using the luminescence protocol on the ViewLux plate reader (Perkin Elmer).
Take `CN(c1ccc(O)cc1)c1nc(-c2cccnc2)cs1`: the Potency entry is “inactive”.

Regarding `CC1CCN(S(=O)(=O)c2ccc3c(c2)n(C)c(=O)n3C)CC1`, the Potency entry is “inactive”.

Consider `CC(=O)c1c(C)[nH]c(C(=O)COc2ccc3c(C)cc(=O)oc3c2)c1C`, for which the Potency entry was “inactive”.

On to `CC(=O)c1ccccc1NC(=O)C1CC(=O)N(c2ccc3c(c2)OCCO3)C1` (centres undefined), for which the Potency entry is “inactive”.

With `CC(NC(=O)CSc1nc2c(cc1C#N)CN(C)CC2)c1ccccc1` (centres undefined), the Potency result was “inactive”.

For `Cc1cccc(NC(=O)Nc2ccc3c(c2)OCO3)n1`, the Potency was 2240 nM (active).

Regarding `CCCc1cc(C(=O)Nc2ccc(Cl)cn2)cs1`, the Potency was 447 nM (active).

For the molecule `COc1ccc(C(=O)NC2=NCCS2)c(OC)c1`, the Potency was 1410 nM (active).

Turning to `O=C(N/N=C/c1c[nH]c2ccccc12)c1cc2ccccc2o1`, the Potency result is “inactive”.

For `CN(CC(=O)NCc1ccc(Cl)cc1)S(=O)(=O)c1cccs1`, the Potency result was “inactive”.

For the molecule `Cc1nn(Cc2ccccc2)c(C)c1CNC(=O)c1ccc(F)c(S(=O)(=O)N2CCOCC2)c1`, the Potency result is “inactive”.

As for `CN(CC(=O)Nc1c(Cl)cccc1Cl)C(=O)CC1OC(=O)c2ccccc21` (centres undefined), the Potency entry is “inactive”.

As for `COc1ccc(/C=N/Nc2nc3ccccc3o2)cc1OC`, the Potency is 1000 nM (active).

Turning to `COc1ccc(S(=O)(=O)N(C)C)cc1NC(=O)CSc1ncccn1`, the Potency entry was “inactive”.

`CCN(c1ccccc1)S(=O)(=O)c1cccc(C(=O)NCc2ccccc2CN2CCOCC2)c1`: the Potency entry was “inactive”.

As to `Cc1nc(/N=C(\N)NC(=O)NC2CCCCC2)nc2ccccc12`, the Potency entry is “inactive”.

In the case of `COc1ccccc1OCCNC(=O)CCNC(=O)c1ccccc1Cl`, the Potency result was “inactive”.

`NS(=O)(=O)c1ccc2nc(NC(=O)C3=COCCO3)sc2c1`: the Potency is 1120 nM (active).

Turning to `CCOC(=O)N1CCN(C(=O)COc2ccc3oc4c(c3c2)CCCC4)CC1`, the Potency result is “inactive”.

Regarding `O=C(CSc1ccc(-c2ccco2)nn1)Nc1cccc(F)c1`, the Potency result was “inactive”.

For `O=C(CCNS(=O)(=O)c1ccccc1)NCCSc1ccc(Br)cc1`, the Potency entry was “inactive”.

Turning to `CCOc1ccc(C(=O)Nc2ccc(S(=O)(=O)Nc3cc(C)on3)cc2)cc1`, the Potency result is “inactive”.

`Cc1nc(SCC(=O)NC2CCCCC2C)c(C#N)c(C)c1C` (centres undefined): the Potency result is “inactive”.

As to `CC1(C)O[C@@H]2[C@H](O1)[C@@H](CO)O[C@H]2n1c(N2CCCCC2)nc2c(N)ncnc21`, the Potency result is “inactive”.

Take `O=C(NCCCN1CCOCC1)c1cc(-c2cccc(O)c2)on1`: the Potency result is “inactive”.

Turning to `O=S(=O)([N-]c1nc2ccccc2nc1-[n+]1ccc(Cc2ccccc2)cc1)c1ccc(Br)s1`, the Potency result is “inactive”.

As for `Cc1ccc(C(CC(=O)O)NC(=O)c2ccc(S(=O)(=O)N3CCCC3)cc2)cc1` (centres undefined), the Potency result was “inactive”.

Regarding `COc1ccc(C(=O)/C=C/Nc2ccccn2)cc1`, the Potency was 100 nM (active).

For `COc1ccc(/C=C(\C#N)C(=O)NCCCn2ccnc2)cc1`, the Potency entry is “inactive”.

Turning to `O=C(NC1CCCCC1)c1ccc(-c2ccc(Cl)cc2)o1`, the Potency was 2820 nM (active).

With `Nc1ncnc2c1c(I)cn2[C@@H]1C[C@H](N)[C@@H](O)[C@H]1O`, the activation, negative = inhibition is -40.3% [at 46.1 µM].

Take `FC(F)(F)c1cnc(Oc2ccccc2-c2nnc(-c3ccc(Cl)cc3)o2)c(Cl)c1`: the Potency entry was “inactive”.

Consider `CCCSC(=S)NC1CCS(=O)(=O)C1` (centres undefined), for which the Potency entry was “inactive”.

For `Cc1ccc(NC(=O)COC(=O)CN2CCCCCC2=O)c(C)c1`, the Potency result is “inactive”.

As for `COc1ccc(-c2noc(-c3cccc(OC)c3OC)n2)cc1OC`, the Potency is 2240 nM (active).

As for `Cc1ccc(/C=C/C(=O)OCC(=O)Nc2cccnc2Cl)cc1`, the Potency result was “inactive”.

For `CNS(=O)(=O)c1cccc(C(=O)OCCCC(=O)c2ccccc2)c1`, the Potency entry is “inactive”.

As to `CCCn1c(N)c(C(=O)CSc2nnc3n2CCCCC3)c(=O)[nH]c1=O`, the Potency entry is “inactive”.

With `Cc1cc(/C=N/NC(=O)c2cccnc2)c(C)n1CC(C)C`, the Potency was 2820 nM (active).

`CC(C)(C)OC(=O)N/N=C/c1ccc(C(=O)O)cc1`: the Potency result is “inactive”.

In the case of `O=C(COc1ccc(Cl)cc1)Nc1ccc2oc(=O)ccc2c1`, the Potency entry was “inactive”.

As to `O=C(NC(=S)NC1CCCCC1)c1ccc(Cl)cc1`, the Potency entry is “inactive”.

For the molecule `NC(=O)c1sc2nc3c(c(-c4ccccc4)c2c1N)CCC3`, the Potency result was “inactive”.

For `O=C(Cc1cccs1)Nc1nnc(C2CC2)s1`, the Potency entry is “inactive”.

As to `CCCc1nc2ccccc2c(=O)n1/N=C/c1ccc(O)c(O)c1`, the Potency entry was “inactive”.

With `Cc1cnc(NC(=O)c2ccccn2)s1`, the Potency was 282 nM (active).

As for `CC(C)C(=O)Nc1ccc2oc(=O)ccc2c1`, the Potency entry was “inactive”.

With `CN(CC(=O)Nc1ccc(Cl)c(C(F)(F)F)c1)C(=O)CCC(=O)c1ccccc1`, the Potency entry was “inactive”.

With `CCOc1ccccc1/C=N/Nc1nc2ccccc2o1`, the Potency result was “inactive”.

In the case of `Cc1ccc(SCC(=O)Nc2ccc3c(c2)OCCO3)cc1`, the Potency is 3160 nM (active).

On to `CC(=O)NC12CC3CC(C1)CC(C(=O)N1CCN(S(=O)(=O)c4cccs4)CC1)(C3)C2`, for which the Potency entry is “inactive”.

Consider `CC(=O)NS(=O)(=O)c1ccc(NC(=O)C2C3C=CC(C3)C2C(=O)O)cc1` (centres undefined), for which the Potency result was “inactive”.

As to `Cc1c(NC(=O)c2cc(-c3ccc(Br)cc3)on2)c(=O)n(-c2ccccc2)n1C`, the Potency entry is “inactive”.

In the case of `CN(CC(=O)NC(=O)Nc1ccccc1F)Cc1ccccc1`, the Potency entry was “inactive”.
